# Test results reported in ChEMBL document CHEMBL4513216, “Probing the Open Global Health Chemical Diversity Library for Multistage-Active Starting Points for Next-Generation Antimalarials” (ACS Infect Dis, 2020).
# Among all 69,000 compounds or so, about 8,600 (12%) showed an effect of 50% or more. The full list was thinned out, with strong results kept by preference.
# System: Plasmodium berghei
# Assay: Screen against P. berghei liver stage (PbLuc), transformed with Luciferase, at 10uM
# Assay type: functional, HepG2
# Settings: tested at 10 uM
row,Compound,INHIBITION [%]
1,CCc1nc(C)sc1CN1CC[C@@](O)(CCOC)[C@H](C)C1,21.8
2,COC(=O)C(C)(C)NC(=O)C1CC(=O)N(CC2CC2)C1 (stereo not given),25.1
3,COc1c(CNCC(O)COc2ccc3c(c2)OCO3)c(C)nn1C (stereo not given),21.5
4,Cn1c(C2CC2)nc2c1CCN(CC(=O)NC1CCCCNC1=O)C2 (stereo not given),52
5,COc1ccc(CN(C(=O)C2CCCOC2)c2ccncc2)cc1 (stereo not given),66.3
6,CCc1noc(CN(CCS(C)(=O)=O)C(C)(C)C)n1,-37.1
7,CCn1nnc2c1C(COC)CN(Cc1ccsc1)C2 (stereo not given),21
8,Cc1cc(C)c2cc(C(=O)N3CCN(Cc4ccco4)CC3)[nH]c2c1,9.04
9,Cc1nc(C2CCCN(C(=O)c3ccc(N4CCCC4)nn3)C2)no1 (stereo not given),-19.4
10,CN(Cc1cnccn1)c1cncc(Br)c1,45.9
11,CN(C)S(=O)(=O)N1CC[C@]2(C[C@@H](Oc3cccnc3)CO2)C1,21.8
12,Cc1nn(C)c(C)c1C1COCCN1c1ncnc2c(C)cccc12 (stereo not given),28.6
13,COCCCN(Cc1cc(O)nc2ccccc12)C(=O)NC(C)C,33
14,CC(=O)N1CCCN(C2CCCCc3ccccc32)CC1 (stereo not given),55.4
15,O=C(NCC(=O)N1CCc2ccccc2C1)c1cnccn1,-112
16,COCCC1(CO)CCCN(C(=O)c2cccnc2O)C1 (stereo not given),56.3
17,CCc1[nH]c2c(CNC(=O)C3CNC(=O)C3)cc(C)cc2c1C (stereo not given),25.8
18,CCCC(=O)Nc1cnn(CC(=O)Nc2ccc(SC)cc2)c1,14.3
19,CNC(=O)C1Cn2ccnc2C2(CCN(C(=O)c3ccoc3C)CC2)O1 (stereo not given),-7.7
20,Cc1nc(C(=O)N2CC[C@@]3(C[C@H](NS(C)(=O)=O)CCO3)C2)cs1,11.3
21,CCC(Nc1nc(CCN)nc2ccccc12)c1cc(C)ccn1 (stereo not given),-1.25
22,Cc1cnn(CC2CCCN2C(=O)c2nccnc2N)c1 (stereo not given),43.2
23,O=C(C1CCC1)N1CC[C@H](O)[C@@H]1Cc1cccnc1,32.1
24,CCc1nc(CN2CCCN(C(=O)COCC3CC3)CC2)cs1,54.3
25,CCC(CNC(=O)NC1CCN(C)CC1)Oc1ccccc1Cl (stereo not given),89.6
26,O=C(c1cnccn1)N1CCCC2(CCN(Cc3cccnc3)C2)C1 (stereo not given),-19.5
27,CN1CC(=O)N(c2ccccc2)CC12CCN(S(C)(=O)=O)C2 (stereo not given),42.7
28,CCN1CCN(C)C2(CCN(Cc3ccsc3)CC2)C1=O,17.4
29,COc1ccc(NC(=O)c2ccco2)c(N2CCN(C(C)=O)CC2)n1,44
30,Cc1ccc2c(c1)c(C)cc(=O)n2CCCN,-17
